{"source": "PubChem BioAssay (NCATS)", "note": "Results filed as inconclusive are left out. Entries that show only a call come without a potency. Active and inactive are the calls of the source. Calls follow the shape of the dose curve; as a rule, active = well fitted inhibition curve with a large enough effect; inconclusive = small, poorly fitted or top-dose-only effect; inactive = flat fitted curve, though single readings scatter."}
{"experiment": "P-glycoprotein substrates identified in KB-8-5-11 adenocarcinoma cell line, qHTS therapeutic library screen (AID 1346987); also: nearly all actives have a fitted effect of over 65% in size", "conditions": "KB-8-5-11 (P-gp overexpressing) viability, CellTiter-Glo, 72 h; series mostly up to 44.5 µM", "summary_of_the_method": "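Steps: plate 500 KB-8-5-11 cells/well in DMEM + 10% FCS (colchicine removed); pin compounds in dose-response; incubate 72 h, 37 degree C, 5% CO2; add CellTiter-Glo, 5 min; read luminescence.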"}
{"molecule": "CC1=C2CC3C(CCC3(C)O)C(C)(O)CC2OC1=O", "note": "(stereo not drawn)", "Potency": "inactive"}
{"molecule": "C[C@@H]1O[C@@H](O[C@H]2[C@H](OC(=O)[C@]34CCC(C)(C)C[C@H]3C3=CCC5[C@@]6(C)CC[C@H](O[C@@H]7O[C@H](CO[C@@H]8OC[C@H](O)[C@H](O)[C@H]8O[C@@H]8OC[C@@H](O)[C@H](O)[C@H]8O)[C@@H](O)[C@H](O)[C@H]7O)C(C)(C)C6CC[C@@]5(C)[C@]3(C)C[C@H]4O)O[C@H](CO)[C@@H](O)[C@@H]2O)[C@H](O[C@@H]2O[C@H](CO)[C@@H](O)[C@H](O)[C@H]2O)[C@H](O)[C@H]1O[C@@H]1OC[C@@H](O)[C@H](O[C@@H]2OC[C@@H](O)[C@H](O)[C@H]2O)[C@H]1O", "note": "(stereo partly drawn)", "activity change, negative = cytotoxicity": "9.58% [at 5.11 µM] (inactive)"}
{"molecule": "CCCCOc1nc(N)c2c(n1)N(Cc1cccc(CN3CCCC3)c1)CC(=O)N2", "Potency": "inactive"}
{"molecule": "CC(=O)OC1(C)CC(O)C2(O)C=COC(OC3OC(CO)C(O)C(O)C3O)C12", "note": "(stereo not drawn)", "Potency": "inactive"}
{"molecule": "C[C@@H]1O[C@@H](O[C@H]2[C@@H]3C=CO[C@@H](O[C@@H]4O[C@H](CO)[C@@H](O)[C@H](O)[C@H]4O)[C@@H]3[C@@]3(CO)O[C@@H]23)[C@H](O)[C@H](OC(=O)/C=C/c2ccc(O)cc2)[C@H]1OC(=O)/C=C/c1ccc(O)cc1", "Potency": "inactive"}
{"molecule": "CCC(C)C1NC(=O)C2C(C)CCN2C(=O)C(CC(O)CO)OC(=O)CCNC(=O)C(C)N(C)C(=O)C(C(C)C)N(C)C1=O", "note": "(stereo not drawn)", "Potency": "inactive"}
{"molecule": "CC(NC(=O)CC(=O)O)C(=O)Nc1ccccc1C(N)=O", "note": "(stereo not drawn)", "Potency": "inactive"}
{"molecule": "COC(=O)C1=CO[C@@H](O[C@@H]2O[C@H](CO)[C@@H](O)[C@H](O)[C@H]2O)[C@@H]2C(CO)=CC[C@H]12", "Potency": "inactive"}
